# ELG1 repair inh = inhibitors of ELG1-dependent DNA repair in HEK293T cells; 330,000 compounds, 2.3% hits; Potency, µM (titrated, usually from 46.1 µM), without a hit: at the top dose activity change, negative = inhibition, actives largely listed as inhibitors; HEK293T ELG1-luciferase reporter, luminescence, 16 h; DNA damage induced by 5-fluorouridine; further: on the % scale 0 is the no-effect control and ±100 the full control effect; nearly all actives have a fitted effect of over 55% in size
#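 Reporter activity after DNA damage by 5-fluorouridine is monitored. Compound-treated cells incubate 16 hr at 37 °C, then ONE-Glo is added for 30 min before luminescence reading.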
# FLuc modulator = counter-screen for miR-21 project: firefly luciferase inhibitors or activators; P08659; purified FLuc, Km substrates, luminescence inhibition; Potency, µM (highest dose often 57.5 µM), for inactives: at the top dose activity change, negative = inhibition, usual class: inhibitors; 360,000 compounds, 6.9% hits; AID 588342;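 further: plate controls were vehicle for no effect and reference inhibitor for full effect; nearly all actives have a fitted effect of over 55% in size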
#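 Biochemical qHTS of compounds, final roughly 60 µM downward over six points, against 10 nM purified firefly luciferase using Km concentrations of substrates (10 uM D-luciferin, 10 uM ATP) in Tris acetate pH 7.5 buffer; luminescence output.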
# ELG1 genotoxic = inducers of genotoxicity in HEK293T ELG1-luciferase cells; HEK293T ELG1-luciferase reporter, luminescence, 16 h; Potency, µM (titrated, usually from 46 µM), for inactives: at the top dose activity change, positive = activation, usual class: activators; 330,000 compounds, 1.3% hits; AID 504466; further: % of control where 0% means no effect; nearly all actives have a fitted effect of over 60% in size
#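 Screening used a luciferase reporter fused to human ELG1 in HEK293T cells. Luminescence was read on a CCD plate imager after 16 hr exposure and 30 min ONE-Glo incubation.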
# SMN2 splice up = increases expression of the SMN2 splice variant; 210,000 compounds, 2.8% hits; Potency, µM (highest dose often 46.1 µM), for inactives: at the top dose activity change, positive = activation, usual class: activators; HEK293 SMN2-luciferase splicing reporter, luminescence, 30-36 h; AID 1458; further: % of control where 0% means no effect; nearly all actives have a fitted effect of over 55% in size
#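 HEK293 cells carry an SMN2 minigene-luciferase reporter in which exon 7 inclusion puts luciferase in frame. Cells were seeded at 2000 cells/well, attached for 10-12 hours, then exposed to compounds for 30-36 hours at 37C before ONE-Glo luminescence.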
# Rab9 promoter act = activators of Rab9 promoter; Huh7 Rab9 promoter-luciferase reporter, luminescence, 24 h; Potency, µM (highest dose often 9.22 µM), for the others: top-dose activation, negative = inhibition, usual class: activators; 320,000 compounds, 2.8% hits; further: % of control where 0% means no effect; nearly all actives have a fitted effect of over 60% in size
#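 Promoter activation is measured as luciferase luminescence in Huh7 cells stably transfected with a Rab9 promoter–luciferase construct, following 24 h compound exposure at 37 °C and 10 min reagent incubation at ambient temperature.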
# NPC1 prom act = NPC1 promoter activation; AID 485313; Huh7 NPC1 promoter luciferase reporter, 24 h; 320,000 compounds, 2.4% hits; Potency, µM (titrated, usually from 9.22 µM), for inactives: at the highest dose activation, actives largely listed as activators; further: % of control where 0% means no effect; nearly all actives have a fitted effect of over 60% in size
#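 Cells: Huh7 expressing luciferase under the NPC1 promoter, 1500/well. Seeded 2 h, compound added, incubated 24 h at 37 °C. Luciferase reagent, 10 min ambient, then luminescence.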
# ELG1 FLuc counter = luciferase inhibition in cell-free luciferin readout for ELG1 hits. 350 compounds, 3% hits. AID 624247. Potency, µM (highest dose often 46.1 µM), for the others: at the highest dose activity change, negative = inhibition, hits mostly inhibitors. cell-free firefly luciferase luminescence counter-screen, ViewLux. shares compounds with ELG1 repair inh; further: on the % scale 0 is the no-effect control and ±100 the full control effect
# ELG1-Luc inh = inhibits ELG1-dependent DNA repair in HEK293T cells, confirmed; shares compounds with ELG1 repair inh; HEK293T ELG1-luciferase levels, luminescence; cells co-treated with 5-fluorouridine; Potency, µM (top dose mostly 46.1 µM), for inactives: at the highest dose activity change, negative = inhibition, actives largely listed as inhibitors; 670 compounds, 68% hits; AID 624248; further: on the % scale 0 is the no-effect control and ±100 the full control effect; nearly all actives have a fitted effect of over 55% in size
# ELG1 MMS Luc = inhibits ELG1-dependent repair under MMS stimulation in HEK293T cells | shares compounds with ELG1 repair inh | HEK293T luciferase-tagged ELG1 level, MMS stimulated | Potency, µM (titrated, usually from 46.1 µM), for inactives: at the top dose activity change, negative = inhibition, actives largely listed as inhibitors | 670 compounds, 53% hits | AID 624249; further: on the % scale 0 is the no-effect control and ±100 the full control effect; nearly all actives have a fitted effect of over 60% in size
# ELG1 5FU viab = confirmation of ELG1 repair inhibitors: viability with 5FU; shares compounds with ELG1 repair inh; AID 624250; 670 tested, under 10 active; Potency, µM (top dose mostly 46.1 µM), for inactives: at the highest dose activity change, negative = viability loss, hits mostly cytotoxic; cell viability with 5-FU, ELG1-dependent repair;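 further: ELG1-luc HEK293T cells cotreated with 5-fluorouridine at 10 µM final; viability measured 16 h after compound addition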
# ELG1 MMS cell = confirmation of ELG1 repair inhibitors: viability with MMS; 670 compounds, 33% hits; AID 624251; Cell viability with MMS, ELG1-dependent DNA repair; Potency, µM (series often up to 46.1 µM), for the others: at the highest dose activity change, negative = viability loss, hits mostly cytotoxic; shares compounds with ELG1 repair inh;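 further: ELG1-luc HEK293T cells co-treated with 10 µM MMS; viability read 16 h after compound addition; on the % scale 0 is the no-effect control and ±100 the full control effect; nearly all actives have a fitted effect of over 60% in size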
# ELG1 unstim viab = unstimulated viability counter-screen for ELG1 repair hits | Potency, µM (titrated, usually from 45.9 µM), inactives show top-dose activity change, negative = loss of viability, most hits filed as cytotoxic | shares compounds with ELG1 repair inh | 900 compounds, 8% hits | cell viability counter-screen, unstimulated, luminescence;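 further: compound exposure lasted 16 hours before reading; on the % scale 0 is the no-effect control and ±100 the full control effect; nearly all actives have a fitted effect of over 55% in size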
# FLuc enzyme = counter-screen for ELG1 repair inhibitors: firefly luciferase inhibition; 350 compounds, 10% hits; Potency, µM (titrated, usually from 57.5 µM), for inactives: at the highest dose activity, negative = inhibition, hits mostly inhibitors; shares compounds with ELG1 repair inh; AID 624253; purified firefly luciferase, luminescence counter-screen; further: on the % scale 0 is the no-effect control and ±100 the full control effect
# * marks the source's active call; other numbers are inactive results; ? = inconclusive; / = not tested or not shown; [ ] = another dose, or the depositor's remark. Hits are enriched below; roughly 9.2% of the tested compounds scored in any of these assays. The call rests on the fitted dose curve; in most records, active means well fitted curve in the direction sought with a large enough effect; inconclusive means small, poorly fitted or top-dose-only effect, or another doubt; inactive means no such curve, though single readings can be large; an effect the other way counts as inactive or inconclusive. Potency means the concentration at half of the fitted maximal effect.
SMILES,ELG1 repair inh,FLuc modulator,ELG1 genotoxic,SMN2 splice up,Rab9 promoter act,NPC1 prom act,ELG1 FLuc counter,ELG1-Luc inh,ELG1 MMS Luc,ELG1 5FU viab,ELG1 MMS cell,ELG1 unstim viab,FLuc enzyme
O=C(c1ccc(Cl)cc1)c1cn(Cc2ccccc2)c2cc3c(cc2c1=O)OCCO3,/,1.5%,/,-30.6%,/,/,/,/,/,/,/,/,/
NC(=S)c1cn(C2OC(CO)C(O)C2O)c2ncnc(N)c12 (stereo unspecified),0.411µM*,-5.5%,-13.9%,/,-52.0%,-43.7%,?,0.158µM*,0.315µM*,-2.8%,1.99µM*,?,-0.1%
CCC1OC2(C)C(O)C(/C=C/C=C/C=C/c3oc(=O)cc(OC)c3C)OC1(C)C2OC(C)=O (stereo unspecified),/,/,/,/,/,/,?,2.23µM*,0.199µM*,-0.5%,0.158µM*,?,-9.5%
CCCCCC1C(=O)O[C@H](C)[C@@H](NC(=O)c2cccc(NC=O)c2O)C(=O)OC(C)C1OC(=O)CC(C)C (stereo partly specified),/,/,/,-65.0%,/,/,4.0%,34.8%,0.0141µM*,-21.5%,0.0141µM*,?,0.2%
CC(C)CC(=O)C[C@H](O)C(Cl)(Cl)Cl,/,/,/,-3.5%[9.22 µM],/,/,/,/,/,/,/,/,/
CCOC(=O)Cc1csc(NC(=O)c2c(O)c3ccccc3n(CCC(C)C)c2=O)n1,?,-0.8%,-7.1%,/,-18.3%,-7.8%,/,/,/,/,/,/,/
COc1cc2c(cc1OC)[C@@H]1C(=O)c3ccc4c(c3OC1CO2)CC(C(C)C)O4 (stereo partly specified),/,/,/,-57.3%,/,/,?,25µM*,0.0445µM*,-21.7%,0.0397µM*,?,-4.3%
COc1ccccc1OP(=O)(Nc1cccnc1)Oc1ccccc1OC,2.31µM*,-1.4%,-9.6%,17.8%,-8.5%,0.5%,/,11.2µM*,7.91µM*,8.4%,-16.1%,?,/
O=C(CCl)c1ccc(O)c(O)c1,/,/,/,/,/,/,/,/,/,/,/,-8.5%,/
N[C@@H](Cc1ccccc1)P(=O)(O)O,/,/,/,-1.0%[9.22 µM],/,/,/,/,/,/,/,/,/
CC1CC(C)CN(S(=O)(=O)c2ccc3c(c2)oc(=O)n3CC(=O)NCc2cccnc2)C1 (stereo unspecified),3.66µM*,-1.6%,-8.2%,/,-3.9%,-2.9%,/,/,/,/,/,/,/
CCOP(=S)(OCC)SCn1c(=O)oc2cc(Cl)ccc21,/,/,/,-2.7%,/,/,/,/,/,/,/,/,/
CC(=O)c1c(C)n(C2CCCCC2)c2ccc(O)cc12,?,-1.5%,-15.3%,-10.2%,-8.9%,18.3%,/,1.25µM*,?,1.3%,8.9%,?,/
C[C@@H]1O[C@H](O[C@H]2C[C@@H](O)[C@@]3(CO)[C@H]4[C@@H](O)C[C@]5(C)[C@@H](C6=CC(=O)OC6)CC[C@]5(O)[C@H]4CC[C@]3(O)C2)[C@@H](O)[C@H](O)[C@@H]1O,/,/,/,-91.4%[20.6 µM],/,/,?,0.239µM*,0.151µM*,?,0.378µM*,0.095µM*,5.5%[35.2 µM]
CCN(N=O)C(N)=O,/,/,/,7.1%,/,/,/,/,/,/,/,/,/
COc1ccc2[nH]c(C)c(CCNCc3cc(OC)c(OC)c(OC)c3)c2c1,0.0%,-2.6%,-8.2%,-13.7%,0.6%,-7.6%,/,/,/,/,/,/,/
CC(O)CCl (stereo unspecified),/,/,/,3.4%,/,/,/,/,/,/,/,/,/
CN(Cc1ccccc1)C(=O)Cn1c(=O)oc2cc(S(=O)(=O)NCc3ccccc3)ccc21,?,2.4%,-10.3%,-49.4%,-0.6%,0.3%,/,/,/,/,/,/,/
COc1ccc(C[C@H]2NC[C@H](O)[C@H]2OC(C)=O)cc1,/,/,/,-74.3%,/,/,0.0126µM*,0.0561µM*,0.025µM*,-12.0%,0.05µM*,0.0112µM*,-2.0%
COC[C@H]([C@@H](O)[C@@H](O)C(=O)NCC[C@@H](C)c1nc(/C=C/C[C@H]2OC3(C[C@H](O)[C@H]2C)OC([C@@H](C[C@@H](O)[C@@H](C)[C@@H](O)[C@@H](C)/C=C(C)/C(C)=C/C=C/C(C)=C\C#N)OC)[C@@H](OP(=O)(O)O)C3(C)C)co1)N(C)C (stereo partly specified),/,/,/,-96.6%,/,/,0.5µM*,0.141µM*,0.0889µM*,1.77µM*,0.0792µM*,0.158µM*,-1.0%
CCOc1ccc(-c2c(C)n(-c3ccc(OCC)cc3)c3[n+]2CCCCC3)cc1,0.291µM*,-2.2%,-19.7%,/,-43.6%,-39.6%,?,?,0.5µM*,?,0.445µM*,5µM*,-7.6%
COc1cc(CC2(CCc3ccncc3)C(=O)NC(=O)NC2=O)cc(OC)c1OC,-7.8%,-0.2%,-1.2%,/,-5.8%,0.6%,/,/,/,/,/,/,/
CCC12CCN(CC3CC3)CC1Oc1c(C)cccc12 (stereo unspecified),/,3.9%,/,/,/,/,/,/,/,/,/,/,/
COc1ccc(C(Nc2ccccc2)P(=O)(Oc2ccccc2)Oc2ccccc2)cc1 (stereo unspecified),?,-1.3%,-0.7%,7.2%,6.2%,-1.8%,21.5%,7.06µM*,?,?,?,?,0.5%

# High-throughput results: PubChem BioAssay, National Center for Advancing Translational Sciences (NCATS)
